Source: PubChem BioAssay (EPA / NIEHS)
Inconclusive results are not listed. Calls of active or inactive are those of the source. Rule for the calls, unless noted: active = hit-call score of the fitted dose curve at least 0.9, where 1 is the maximum; inactive = score below 0.9.

Experiments:
[1] = ATG_TCF_b_cat_CIS: Attagene CIS-FACTORIAL HepG2 Assay for human T-Cell-Factor with beta-catenin (TCF/b-cat) (AID 2282965); conditions: HepG2 TCF/beta-catenin cis-reporter transcription, actives raise or lower the signal
Procedure, shortened: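 HepG2 cells transiently transfected with multiple cis-promoter-regulated reporter transcription units, so endogenous transcription factor activity is measured. Reporter mRNA read 24 hours after dosing by RT-PCR, fluorescent labelling and capillary electrophoresis; bidirectional fitting against DMSO.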

[2] = ATG_TAL_CIS: Attagene CIS-FACTORIAL HepG2 Assay for human TAL Basal Promoter (AID 2282966); conditions: HepG2 Attagene cis-factorial TAL promoter reporter; actives raise or lower the signal;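 note: background control endpoint measuring basal TAL promoter reporter mRNA not a specific factor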
Procedure, shortened: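 HepG2, transient MRTU transfection, 24 h compound exposure; RNA → oligo(dT) RT → PCR → 6-FAM primer extension → HpaI digest → CE fluorescence. Bidirectional curve fit vs DMSO. Background-control readout.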

[3] = ATG_TGFb_CIS: Attagene CIS-FACTORIAL HepG2 Assay for human Transforming Growth Factor (TGF) (AID 2282967); conditions: HepG2 Attagene CIS TGFb reporter, mRNA transcription; actives raise or lower the signal
Procedure, shortened: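 Readout: fluorescently labeled reporter cDNA fragments resolved by capillary electrophoresis after RT-PCR. Transfected HepG2 cells dosed for 24 h; endogenous TF activity at TGFB1-linked cis element; gain or loss fitted relative to DMSO.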

[4] = ATG_VDRE_CIS: Attagene CIS-FACTORIAL HepG2 Assay for human Vitamin D Receptor Element (VDRE) (AID 2282968); conditions: HepG2 VDRE cis-reporter transcription, actives raise or lower the signal
Procedure, shortened: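 Steps: transfect HepG2 with multiple reporter transcription units; dose chemicals 24 h; isolate RNA; RT-PCR; label with 6-FAM primer extension; HpaI digest; capillary electrophoresis. Curves fitted both directions against DMSO.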

[5] = molecular target: Estrogen receptor (Homo sapiens) (UniProt P03372); test: ATG_ERa_TRANS: Attagene TRANS-FACTORIAL HepG2 Assay for human Estrogen Receptor alpha (ERa) (AID 2282970; active = hit-call score of the fitted dose curve at least 0.9, where 1 is the maximum); conditions: HepG2 Attagene TRANS ERa GAL4 reporter, mRNA
Chain of Estrogen receptor (Homo sapiens) (P03372 whole entry, looked up, the tested form may be a part): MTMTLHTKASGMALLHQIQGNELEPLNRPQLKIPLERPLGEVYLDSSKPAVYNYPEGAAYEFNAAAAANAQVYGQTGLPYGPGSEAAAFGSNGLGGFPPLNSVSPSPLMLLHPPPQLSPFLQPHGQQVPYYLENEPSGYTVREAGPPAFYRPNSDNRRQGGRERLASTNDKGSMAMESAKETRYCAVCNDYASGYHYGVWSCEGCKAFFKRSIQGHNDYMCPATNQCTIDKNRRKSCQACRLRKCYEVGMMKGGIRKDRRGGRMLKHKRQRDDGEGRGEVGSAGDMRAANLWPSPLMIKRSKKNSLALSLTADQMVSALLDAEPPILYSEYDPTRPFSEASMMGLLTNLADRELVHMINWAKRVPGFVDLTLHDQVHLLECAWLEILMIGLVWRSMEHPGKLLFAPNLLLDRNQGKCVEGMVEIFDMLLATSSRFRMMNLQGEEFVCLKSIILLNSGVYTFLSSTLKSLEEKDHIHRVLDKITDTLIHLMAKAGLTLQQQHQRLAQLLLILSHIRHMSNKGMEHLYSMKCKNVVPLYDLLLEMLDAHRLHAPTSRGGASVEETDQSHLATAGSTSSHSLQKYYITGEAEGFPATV
Procedure, shortened: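 Reporter mRNA induction after 24 hours, detected by fluorescent RT-PCR and capillary electrophoresis, gives the read-out. Cells are HepG2 transiently transfected with GAL4-UAS reporter transcription units responding to chimeric NR-Gal4. Activity is taken as gain of signal over DMSO baseline.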

[6] = molecular target: Steroid hormone receptor ERR1 (Homo sapiens) (UniProt P11474); test: ATG_ERRa_TRANS: Attagene TRANS-FACTORIAL HepG2 Assay for human Estrogen-Related Receptor alpha (ERRa) (AID 2282971; active = hit-call score of the fitted dose curve at least 0.9, where 1 is the maximum); conditions: HepG2 Attagene TRANS reporter, ERRa transactivation
Chain of Steroid hormone receptor ERR1 (Homo sapiens) (P11474 whole entry, looked up, the tested form may be a part): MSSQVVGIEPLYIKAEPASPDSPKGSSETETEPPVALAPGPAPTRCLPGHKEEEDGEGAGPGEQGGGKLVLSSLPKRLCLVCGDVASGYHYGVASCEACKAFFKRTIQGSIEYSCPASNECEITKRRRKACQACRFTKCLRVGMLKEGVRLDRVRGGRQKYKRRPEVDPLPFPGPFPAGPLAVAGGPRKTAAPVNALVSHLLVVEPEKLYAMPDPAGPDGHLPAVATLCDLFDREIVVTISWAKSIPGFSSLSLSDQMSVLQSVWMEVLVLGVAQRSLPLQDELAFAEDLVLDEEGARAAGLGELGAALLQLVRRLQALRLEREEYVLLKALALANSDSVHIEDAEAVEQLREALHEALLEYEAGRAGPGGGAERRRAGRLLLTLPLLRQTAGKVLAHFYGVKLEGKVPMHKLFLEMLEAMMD
Procedure, shortened: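 Transfected HepG2, 24 h dosing, ERRa-Gal4 chimera driving GAL4-UAS reporter. Readout: reporter mRNA via RT-PCR plus capillary electrophoresis (fluorescence). Positive direction vs DMSO control.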

[7] = molecular target: X-box-binding protein 1 (Homo sapiens) (UniProt P17861); test: ATG_Xbp1_CIS: Attagene CIS-FACTORIAL HepG2 Assay for human X-box Binding Protein 1 (XBP1) (AID 2282972); conditions: HepG2 XBP1 cis-element reporter, Attagene multiplex; actives raise or lower the signal
Chain of X-box-binding protein 1 (Homo sapiens) (P17861 whole entry, looked up): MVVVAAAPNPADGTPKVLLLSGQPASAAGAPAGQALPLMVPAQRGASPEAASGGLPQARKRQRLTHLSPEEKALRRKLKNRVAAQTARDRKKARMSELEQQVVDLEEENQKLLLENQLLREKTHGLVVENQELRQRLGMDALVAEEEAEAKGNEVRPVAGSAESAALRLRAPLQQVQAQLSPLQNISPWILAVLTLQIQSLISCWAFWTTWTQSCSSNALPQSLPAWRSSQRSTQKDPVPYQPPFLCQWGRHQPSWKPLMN
Procedure, shortened: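 Changes in reporter transcript abundance, read by RT-PCR and capillary electrophoresis, reflect endogenous transcription factor activity. Transfected HepG2 cells received compound for 24 hours; DMSO defined baseline for bidirectional analysis.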

[8] = ATG_GAL4_TRANS: Attagene TRANS-FACTORIAL HepG2 Assay for GAL4 (Internal Marker) (AID 2282976; active = hit-call score of the fitted dose curve at least 0.9, where 1 is the maximum); conditions: HepG2 Attagene TRANS GAL4 internal marker reporter
Procedure, shortened: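 RT-PCR/capillary electrophoresis readout of reporter mRNA. HepG2, transient MRTU transfection (GAL4-UAS reporters), 24 h compound exposure. Background-control endpoint, positive direction vs DMSO baseline.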

[9] = molecular target: Nuclear receptor subfamily 1 group I member 3 (Homo sapiens) (UniProt Q14994); test: ATG_CAR_TRANS: Attagene TRANS-FACTORIAL HepG2 Assay for human Constitutive Androstane Receptor (CAR) (AID 2282969; active = hit-call score of the fitted dose curve at least 0.9, where 1 is the maximum;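 note: activators raise reporter mRNA above DMSO so AC50 marks induction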); conditions: HepG2 Attagene TRANS-FACTORIAL CAR reporter
Chain of Nuclear receptor subfamily 1 group I member 3 (Homo sapiens) (Q14994 whole entry, looked up, the tested form may be a part): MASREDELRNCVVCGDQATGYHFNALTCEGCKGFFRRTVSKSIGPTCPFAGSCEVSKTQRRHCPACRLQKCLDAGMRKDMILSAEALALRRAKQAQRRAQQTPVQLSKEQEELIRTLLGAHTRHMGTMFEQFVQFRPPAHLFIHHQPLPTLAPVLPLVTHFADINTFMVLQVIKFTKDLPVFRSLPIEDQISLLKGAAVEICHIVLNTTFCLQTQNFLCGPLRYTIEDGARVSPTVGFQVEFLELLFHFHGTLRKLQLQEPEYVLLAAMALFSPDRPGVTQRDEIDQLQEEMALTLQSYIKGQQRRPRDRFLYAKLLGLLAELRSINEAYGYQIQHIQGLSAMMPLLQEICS
Procedure, shortened: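 Steps: transient transfection of HepG2 with multiple GAL4-UAS reporter units; 24 h compound incubation; RNA isolation, RT-PCR, 6-FAM primer extension, HpaI digest; capillary electrophoresis. Gain-of-signal relative to DMSO negative control.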

[10] = ATG_M_19_TRANS: Attagene TRANS-FACTORIAL HepG2 Assay for M19 Transcription Factor (Internal Marker) (AID 2282974; active = hit-call score of the fitted dose curve at least 0.9, where 1 is the maximum); conditions: HepG2 Attagene TRANS-FACTORIAL M19 internal marker reporter
Procedure, shortened: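 Measured here: internal-marker reporter transcript from HepG2 cells transfected with MRTUs, harvested at 24 h. cDNA PCR products were 6-FAM labelled by primer extension, cut with HpaI for 2 h at 37 C, and resolved by CE.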

Measured: AC50

CCc1cccc(C)c1N
not listed: [9] | [10]
inactive: all other assays above

CCNc1nc(NC(C)(C)C)nc(OC)n1
active: [4] 19.3 µM
not listed: [6]
inactive: all other assays above

O=C(Cl)c1ccc(C(=O)Cl)cc1
not listed: [6]
inactive: all other assays above

C=C[Si](OCCOC)(OCCOC)OCCOC
active: [4] 5.92 µM
not listed: [6]
inactive: all other assays above

CC(CC=O)CC(C)(C)C (stereo not given)
not listed: [6] | [10]
inactive: all other assays above

NNS(=O)(=O)c1ccc(Oc2ccc(S(=O)(=O)NN)cc2)cc1
not listed: [9]
inactive: all other assays above

CCCCCCCC(=O)OCC
not listed: [8] | [9]
inactive: all other assays above

C=C(C)C1CC=C(C)C(OC(C)=O)C1 (stereo not given)
not listed: [8] | [9] | [10]
inactive: all other assays above

COC(=O)C=Cc1ccccc1
not listed: [6] | [10]
inactive: all other assays above

Nc1cccc(N)n1
not listed: [5] | [6]
inactive: all other assays above

C[Si]1(C)O[Si](C)(C)O[Si](C)(C)O[Si](C)(C)O[Si](C)(C)O1
not listed: [5] | [6] | [10]
inactive: all other assays above

C=CC(=O)NCOCCCC
inactive: [1] | [2] | [3] | [9] | [7]
active: [4] 49.8 µM

CCCCCCCCCC[N+](C)(CCCCCCCCCC)CCC[Si](OC)(OC)OC
active: [7] 18 µM
not listed: [5] | [6] | [8]
inactive: all other assays above

CC(C)CC(=O)OCc1ccccc1
not listed: [6] | [10]
inactive: all other assays above

CCCCCCCCCCCCCCCCCCOS(=O)(=O)O
active: [1] 17.3 µM | [4] 51.7 µM | [7] 33.4 µM
not listed: [8] | [9]
inactive: all other assays above

COc1cc(C)ccc1O
not listed: [6] | [10]
inactive: all other assays above

c1ccc2cnccc2c1
not listed: [9]
inactive: all other assays above

CCCCC(C=O)CC (stereo not given)
not listed: [5] | [6]
inactive: all other assays above

Oc1c(Cl)cc(Cl)c(Cl)c1Cl
inactive: [1] | [2] | [3] | [5] | [7]
active: [4] 59.8 µM

Nc1ccnc(=O)[nH]1
not listed: [6] | [8] | [9]
inactive: all other assays above

CCCCCCCCCC(C)=O
not listed: [6] | [8] | [9]
inactive: all other assays above

CCC1COC(=O)O1 (stereo not given)
inactive: [1] | [2] | [3] | [4] | [5] | [7]

CCCCCCCCCCCCCC(=O)OC(C)C
not listed: [6] | [8] | [9]
inactive: all other assays above

CCCCCCCCCCCCC
inactive: [1] | [2] | [3] | [4] | [5] | [7]

CC(=O)c1ccccc1O
not listed: [6] | [8] | [9]
inactive: all other assays above

CCCCCCCCCCCCc1ccc(O)cc1
active: [5] 0.0847 µM
not listed: [6] | [8] | [9]
inactive: all other assays above

CC(C)c1cc(C(C)C)cc(C(C)C)c1
inactive: [2] | [3] | [7] | [10]
active: [1] 169 µM | [4] 100 µM | [5] 58.9 µM

CCCc1ccc(O)c(OC)c1
inactive: [1] | [2] | [3] | [4] | [5] | [7]

CCCC/C=C/C=C\C=O
inactive: [2] | [3] | [5] | [10]
active: [1] 100 µM | [4] 6.51 µM | [7] 178 µM

CC(C)OC(=O)c1ccccc1
inactive: [1] | [2] | [3] | [4] | [5] | [7]

COC(C=C(C)CCC=C(C)C)OC
inactive: [1] | [2] | [3] | [5] | [7]
active: [4] 76.7 µM

CCCCc1ccc(Cl)cc1
inactive: [1] | [2] | [3] | [4] | [5] | [7]

CCOC(=O)C1=NOC(c2ccccc2)(c2ccccc2)C1
inactive: [1] | [2] | [3] | [4] | [5] | [7]

O=C(O)CCC(=O)O
not listed: [6] | [9]
inactive: all other assays above

C=CC(=O)OCCCCCCCC(C)C
inactive: [1] | [2] | [4] | [5] | [7]
active: [3] 55 µM

C=C[C@@]1(C)CC(=O)[C@]2(O)[C@@]3(C)[C@@H](O)CCC(C)(C)[C@@H]3[C@H](O)[C@H](OC(C)=O)[C@@]2(C)O1
active: [4] 2.1 µM | [5] 2.1 µM
inactive: [1] | [2] | [3] | [7]

CC(C)(CO)COC(=O)C(C)(C)CO
not listed: [9] | [10]
inactive: all other assays above

CC(CCC(=O)O)(c1ccc(O)cc1)c1ccc(O)cc1
active: [5] 16.4 µM
not listed: [6] | [8] | [9]
inactive: all other assays above

C=CC(C)(CCC=C(C)C)OC(=O)C=Cc1ccccc1 (stereo not given)
inactive: [1] | [2] | [3] | [4] | [7]
active: [5] 7.3 µM

C[N+](C)(C)CCCNS(=O)(=O)C(F)(F)C(F)(F)C(F)(F)C(F)(F)C(F)(F)C(F)(F)C(F)(F)C(F)(F)F
active: [3] 60.6 µM
not listed: [6] | [9]
inactive: all other assays above

CC(C)CO
inactive: [1] | [2] | [4] | [5] | [7]
active: [3] 0.224 µM

Cc1cc(C)c(C=O)c(C)c1
active: [4] 3.24 µM
inactive: [1] | [2] | [3] | [5] | [7]

CCCCCCCCCCCC(=O)OCC
not listed: [6] | [8] | [9]
inactive: all other assays above

CCCCCCCCCCCC(=O)N(C)CC(=O)O
inactive: [1] | [2] | [3] | [4] | [5] | [7]

CCCCC/C=C\C/C=C\CCCCCCCC(=O)O
active: [2] 100 µM | [7] 147 µM
inactive: [1] | [3] | [4] | [5]

CC1=CCC2CC1C2(C)C (stereo not given)
not listed: [6] | [8] | [9]
inactive: all other assays above

CC1OC(=O)C(C)OC1=O (stereo not given)
inactive: [1] | [2] | [3] | [4] | [5] | [7]

Cc1cc(C)n(CO)n1
inactive: [1] | [2] | [3] | [4] | [5] | [7]

C=CC(C)(O)CC/C=C(\C)CC (stereo not given)
active: [5] 30.3 µM
not listed: [6] | [8] | [9]
inactive: all other assays above

CC(C)=CCl
inactive: [1] | [2] | [3] | [4] | [5] | [7]

CCCCCCCC(=O)OCC(COC(=O)CCCCCCC)OC(=O)CCCCCCC
inactive: [1] | [2] | [3] | [4] | [5] | [7]

O=C(Nc1ccccc1)c1cc(Cl)ccc1O
active: [3] 52.5 µM | [4] 6.51 µM | [7] 4.18 µM
inactive: [1] | [2] | [5] | [10]

Cn1cccc1
not listed: [6] | [8] | [9]
inactive: all other assays above

CCCCCCCCC(CO)CCCCCC (stereo not given)
inactive: [1] | [2] | [3] | [4] | [5] | [7]

O=C(O)/C=C/c1ccccc1
inactive: [1] | [2] | [3] | [4] | [7]
active: [5] 61.7 µM

CC1(C)C(=O)N(CO)C(=O)N1CO
inactive: [1] | [2] | [3] | [4] | [7] | [8]

O=C(O)C(F)(F)C(F)(F)C(F)(F)C(F)(F)C(=O)O
not listed: [6] | [9] | [10]
inactive: all other assays above

Nc1ncnc2nc[nH]c12
not listed: [5] | [6] | [9]
inactive: all other assays above

CCc1cccc(CC)c1
not listed: [6] | [9] | [10]
inactive: all other assays above

Oc1ccc(/C=C/c2cc(O)cc(O)c2)cc1
inactive: [2] | [3] | [4] | [7] | [8]
active: [1] 27.3 µM | [5] 6 µM

CC(C)[N+](C)(CCOC(=O)C1c2ccccc2Oc2ccccc21)C(C)C
not listed: [6] | [9]
inactive: all other assays above

CCC(C)N (stereo not given)
inactive: [1] | [2] | [3] | [4] | [7]

CCCCCCCCCCCC(C)=O
active: [1] 161 µM | [2] 178 µM | [3] 166 µM | [5] 11.6 µM
inactive: [4] | [7] | [8]

O=C1c2ccccc2C(=O)c2cc(S(=O)(=O)O)ccc21
inactive: [1] | [2] | [3] | [4] | [7] | [10]
